As a reminder, the AC50 is the midpoint of the concentration-response curve, whichever way the signal moves.

Each structure is given as a SMILES string. Records with an inconclusive call do not appear. Active and inactive are the calls of the source. Rule for the calls: active = hit-call score of the fitted dose curve at least 0.9, where 1 is the maximum; inconclusive = response in the unintended direction; inactive = score below 0.9.

We go through eleven molecules from PubChem BioAssay (EPA / NIEHS).

Experiment [1] has as its target rat Thyrotropin Releasing Hormone Receptor (TRH), Trhr (gene 25570) (UniProt Q01717). The experiment can be described thus: NVS_GPCR_rTRH: NovaScreen (NVS) G Protein-Coupled Receptor Assay for rat Thyrotropin Releasing Hormone Receptor (TRH) (AID 2283329).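 Note: hit means lower bound tracer signal versus DMSO baseline.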 An outline of the steps: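 Test compounds are screened at 25 uM in duplicate against radioligand binding in rat forebrain membranes, with active pairs followed up over a concentration range. Detection uses filter-based radiodetection after a 4 h exposure.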

The target of experiment [2] is Voltage-gated inwardly rectifying potassium channel KCNH2 (Homo sapiens) (UniProt Q12809). The experiment can be described thus: NVS_IC_hKhERGCh: NovaScreen (NVS) Ion Channel Assay for human Potassium Channel ERG (KhERGCh) (AID 2283333). An outline of the steps:
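Membranes from CHO cells expressing human ERG; displacement of radioligand measured by filtration and scintillation after 0.75 h. Single-concentration duplicate screen at 25 uM, then concentration-response for actives; DMSO baseline.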

In experiment [3] the target is human Constitutive Androstane Receptor (CAR), NR1I3 (gene 9970) (UniProt Q14994). Briefly: NVS_NR_hCAR_Antagonist: NovaScreen (NVS) Nuclear Receptor Binding Assay for human Constitutive Androstane Receptor Antagonism (CAR) (AID 2283344). An outline of the steps:
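Single 25 uM duplicate primary screen, with concentration-series follow-up on actives. Cell-free binding format run in antagonist mode, TR-FRET signal taken 1 h post-dose; activity is signal loss relative to DMSO.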

Experiment [4] deals with rat Peripheral-type Benzodiazepine Receptor (PBR), Tspo (gene 24230) (UniProt P16257). Briefly: NVS_MP_rPBR: NovaScreen (NVS) Membrane Protein Assay for rat Peripheral-type Benzodiazepine Receptor (PBR) (AID 2283335). Summed up: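 Single-concentration duplicate screening at 25 uM preceded concentration-series retesting of actives. Binding of a specific radioligand to rat kidney membrane PBR was read by filtration radiodetection after 1 h, with plate-wise positive and negative controls.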
rat Peripheral-type Benzodiazepine Receptor (PBR), Tspo (gene 24230), sequence (P16257 whole entry, looked up): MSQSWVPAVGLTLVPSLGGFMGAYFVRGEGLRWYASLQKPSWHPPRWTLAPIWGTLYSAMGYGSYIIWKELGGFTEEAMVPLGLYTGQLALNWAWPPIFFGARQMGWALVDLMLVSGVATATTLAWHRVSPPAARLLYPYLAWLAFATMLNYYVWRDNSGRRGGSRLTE

For a further experiment, the system named is NCBI gene 100848466. The experiment can be described thus: NVS_NR_bPR: NovaScreen (NVS) Nuclear Receptor Binding Assay for bovine Progextron Receptor (PR) (AID 2283343).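 For AC50: actives lower bound radioligand signal below DMSO meaning displacement of the label.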 An outline of the steps: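 Competitive radioligand binding with membranes from bovine uterus, scintillation read-out at 18 h post-dose. Compounds first tested in duplicate at 25 uM, then actives in concentration series; loss-of-signal relative to DMSO.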

For experiment [5], the target named is chimpanzee Androgen Receptor (AR), AR (gene 747460) (UniProt O97775). The experiment can be described thus: NVS_NR_cAR: NovaScreen (NVS) Nuclear Receptor Binding Assay for chimpanzee Androgen Receptor (AR) (AID 2283346).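 Note: radioligand displacement from AR measured by scintillation counting in a cell-free assay.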 An outline of the steps:
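Cell-free competition binding with insect-cell (Sf9/Sf21) extracted chimpanzee AR; scintillation signal from lysate at 72 h. Screened in duplicate at 25 uM, then concentration-response for actives; fitting relative to DMSO.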

The target of experiment [6] is human Androgen Receptor (AR), AR (gene 367) (UniProt P10275). The experiment can be described thus: NVS_NR_hAR: NovaScreen (NVS) Nuclear Receptor Binding Assay for human Androgen Receptor (AR) (AID 2283332). An outline of the steps: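 Radioligand competitive binding, scintillation read-out, in cell-free extract from LnCAP, measured 20 h after dosing. Screened first in duplicate at 25 uM, then concentration series for actives; activity fitted against DMSO.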
human Androgen Receptor (AR), AR (gene 367), sequence (P10275 whole entry, looked up): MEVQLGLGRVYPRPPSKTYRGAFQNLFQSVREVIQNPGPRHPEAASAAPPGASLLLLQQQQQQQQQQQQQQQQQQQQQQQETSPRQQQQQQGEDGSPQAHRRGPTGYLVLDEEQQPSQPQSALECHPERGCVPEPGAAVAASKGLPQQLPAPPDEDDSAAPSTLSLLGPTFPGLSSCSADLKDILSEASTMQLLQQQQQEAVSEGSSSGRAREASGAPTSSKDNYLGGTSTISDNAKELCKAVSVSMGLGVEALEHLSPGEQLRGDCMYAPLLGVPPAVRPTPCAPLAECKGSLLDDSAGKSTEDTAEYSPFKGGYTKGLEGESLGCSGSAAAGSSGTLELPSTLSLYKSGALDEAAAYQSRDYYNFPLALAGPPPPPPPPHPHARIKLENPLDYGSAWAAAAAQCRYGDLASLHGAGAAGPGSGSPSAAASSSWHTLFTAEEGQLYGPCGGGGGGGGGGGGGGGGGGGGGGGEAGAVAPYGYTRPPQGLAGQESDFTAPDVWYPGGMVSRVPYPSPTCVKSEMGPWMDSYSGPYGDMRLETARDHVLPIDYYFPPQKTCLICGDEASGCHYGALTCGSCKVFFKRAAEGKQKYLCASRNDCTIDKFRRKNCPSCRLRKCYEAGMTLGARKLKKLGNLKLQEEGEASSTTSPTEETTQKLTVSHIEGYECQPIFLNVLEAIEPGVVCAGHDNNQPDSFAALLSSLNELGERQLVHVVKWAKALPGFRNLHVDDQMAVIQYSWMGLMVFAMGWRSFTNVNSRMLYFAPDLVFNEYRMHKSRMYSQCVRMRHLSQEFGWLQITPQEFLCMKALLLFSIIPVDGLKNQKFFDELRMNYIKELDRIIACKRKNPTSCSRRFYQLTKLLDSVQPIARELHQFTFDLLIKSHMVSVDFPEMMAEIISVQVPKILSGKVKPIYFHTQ

The nature of experiment [7]: NVS_IC_rCaBTZCHL: NovaScreen (NVS) Ion Channel Assay for Calcium Channel, Type L, Benzothiazepine Site (CaBTZCHL) (AID 2283337). An outline of the steps: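 Benzothiazepine-site binding was assessed in a tissue-derived, cell-free rat cortical membrane system. After 1.5 h exposure, radioactivity retained on filters was quantified by scintillation; positive and negative controls accompanied every plate.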

For experiment [8], the system named is guinea pig Histamine Receptor (H2), gene 100729734. Briefly: NVS_GPCR_gH2: NovaScreen (NVS) G Protein-Coupled Receptor Assay for guinea pig Histamine Receptor (H2) (AID 2283342). Summed up: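 Guinea pig striatal membrane preparation with specific radioligand; bound counts measured by filtration and scintillation 1 h post-dosing, DMSO as baseline. Chemicals passing a 25 uM duplicate screen were titrated to a 50 uM maximum.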

The target of experiment [9] is rat Oxytocin Receptor (OXT), Oxtr (gene 25342) (UniProt P70536). The experiment can be described thus: NVS_GPCR_rOXT: NovaScreen (NVS) G Protein-Coupled Receptor Assay for rat Oxytocin Receptor (OXT) (AID 2283330). An outline of the steps: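 Binding to rat uterine membrane receptor was followed by scintillation counting of filter-trapped radioligand after 1 h. A 25 uM duplicate single-point screen preceded concentration series with a top of 50 uM. Signal loss was analysed relative to DMSO.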
rat Oxytocin Receptor (OXT), Oxtr (gene 25342), sequence (P70536 whole entry, looked up): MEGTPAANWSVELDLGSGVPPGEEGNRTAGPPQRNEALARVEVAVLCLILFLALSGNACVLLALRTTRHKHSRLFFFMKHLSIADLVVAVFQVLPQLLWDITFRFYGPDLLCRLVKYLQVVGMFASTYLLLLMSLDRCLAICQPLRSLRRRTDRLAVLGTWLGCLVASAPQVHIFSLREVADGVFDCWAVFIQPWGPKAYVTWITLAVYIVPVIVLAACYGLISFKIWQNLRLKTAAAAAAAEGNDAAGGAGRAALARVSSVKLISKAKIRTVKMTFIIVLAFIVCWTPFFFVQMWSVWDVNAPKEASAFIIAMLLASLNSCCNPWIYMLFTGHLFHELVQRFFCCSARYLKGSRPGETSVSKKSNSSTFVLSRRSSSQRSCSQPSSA

Experiment [10] concerns the target rat Glutamate, NMDA Agonist Site (GluNMDA), Grin1 (gene 24408) (UniProt P35439). Briefly: NVS_LGIC_rGluNMDA_Agonist: NovaScreen (NVS) Ligand-Gated Ion Channel Assay for rat Glutamate, NMDA Agonist Site (GluNMDA) (AID 2283327). Summed up:
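Radioligand displacement at the agonist site on rat forebrain membrane preparations, read by filter scintillation after 1 h. Chemicals were first run at 25 uM in duplicate; those passing threshold were titrated to a 50 uM maximum.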

Experiment [11] addresses Bile acid receptor (Homo sapiens) (UniProt Q96RI1). Briefly: NVS_NR_hFXR_Agonist: NovaScreen (NVS) Nuclear Receptor Binding Assay for human Farnesoid X Receptor Agonism (FXR) (AID 2283347). Summed up: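 Agonist-mode FXR assay read by time-resolved FRET 1 h after compound addition, using isolated human receptor protein without cells. Duplicate 25 uM single-point primary screen, concentration series for confirmed actives; DMSO as baseline.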

Experiment [12] deals with rat Gamma-Aminobutyric Acid Type A Receptor BDZ, alpha 6 site (GABARa6), Gabra6 (gene 29708) (UniProt P30191). Briefly: NVS_LGIC_rGABARa6: NovaScreen (NVS) Ligand-Gated Ion Channel Assay for rat Gamma-Aminobutyric Acid Type A Receptor BDZ, alpha 6 site (GABARa6) (AID 2283339). Summed up: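 Actives from a 25 uM duplicate screen were retested in concentration series (max 50 uM). Specific radioligand displacement from rat cerebellar membranes was counted by filter-based scintillation at 1 h; DMSO served as baseline.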
rat Gamma-Aminobutyric Acid Type A Receptor BDZ, alpha 6 site (GABARa6), Gabra6 (gene 29708), sequence (P30191 whole entry, looked up): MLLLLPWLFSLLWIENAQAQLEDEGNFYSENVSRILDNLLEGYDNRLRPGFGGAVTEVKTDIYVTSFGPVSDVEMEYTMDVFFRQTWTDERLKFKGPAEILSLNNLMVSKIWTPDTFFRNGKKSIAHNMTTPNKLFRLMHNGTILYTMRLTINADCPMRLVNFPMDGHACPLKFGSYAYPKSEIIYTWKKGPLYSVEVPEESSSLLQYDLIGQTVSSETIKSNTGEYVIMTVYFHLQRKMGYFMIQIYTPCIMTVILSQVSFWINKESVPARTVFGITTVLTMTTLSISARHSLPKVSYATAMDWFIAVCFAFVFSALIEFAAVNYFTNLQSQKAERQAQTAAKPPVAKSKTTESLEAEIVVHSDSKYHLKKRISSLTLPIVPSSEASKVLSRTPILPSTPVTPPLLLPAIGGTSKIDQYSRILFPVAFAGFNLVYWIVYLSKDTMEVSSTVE

Experiment [13] deals with human Serotonin, 5-Hydroxytryptamine Receptor 3 (5HT3), HTR3A (gene 3359) (UniProt P46098). Briefly: NVS_LGIC_h5HT3: NovaScreen (NVS) Ligand-Gated Ion Channel Assay for human Serotonin, 5-Hydroxytryptamine Receptor 3 (5HT3) (AID 2283325). An outline of the steps:
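Initially tested at 25 uM in duplicate, then up to 50 uM in concentration-response for actives, compounds competed with a radioligand for HEK293-derived human 5-HT3 receptor. Bound counts were measured by filtration and scintillation at 1 h; loss of signal versus DMSO.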

Voltage-gated inwardly rectifying potassium channel KCNH2 (Homo sapiens), sequence (Q12809 whole entry, looked up): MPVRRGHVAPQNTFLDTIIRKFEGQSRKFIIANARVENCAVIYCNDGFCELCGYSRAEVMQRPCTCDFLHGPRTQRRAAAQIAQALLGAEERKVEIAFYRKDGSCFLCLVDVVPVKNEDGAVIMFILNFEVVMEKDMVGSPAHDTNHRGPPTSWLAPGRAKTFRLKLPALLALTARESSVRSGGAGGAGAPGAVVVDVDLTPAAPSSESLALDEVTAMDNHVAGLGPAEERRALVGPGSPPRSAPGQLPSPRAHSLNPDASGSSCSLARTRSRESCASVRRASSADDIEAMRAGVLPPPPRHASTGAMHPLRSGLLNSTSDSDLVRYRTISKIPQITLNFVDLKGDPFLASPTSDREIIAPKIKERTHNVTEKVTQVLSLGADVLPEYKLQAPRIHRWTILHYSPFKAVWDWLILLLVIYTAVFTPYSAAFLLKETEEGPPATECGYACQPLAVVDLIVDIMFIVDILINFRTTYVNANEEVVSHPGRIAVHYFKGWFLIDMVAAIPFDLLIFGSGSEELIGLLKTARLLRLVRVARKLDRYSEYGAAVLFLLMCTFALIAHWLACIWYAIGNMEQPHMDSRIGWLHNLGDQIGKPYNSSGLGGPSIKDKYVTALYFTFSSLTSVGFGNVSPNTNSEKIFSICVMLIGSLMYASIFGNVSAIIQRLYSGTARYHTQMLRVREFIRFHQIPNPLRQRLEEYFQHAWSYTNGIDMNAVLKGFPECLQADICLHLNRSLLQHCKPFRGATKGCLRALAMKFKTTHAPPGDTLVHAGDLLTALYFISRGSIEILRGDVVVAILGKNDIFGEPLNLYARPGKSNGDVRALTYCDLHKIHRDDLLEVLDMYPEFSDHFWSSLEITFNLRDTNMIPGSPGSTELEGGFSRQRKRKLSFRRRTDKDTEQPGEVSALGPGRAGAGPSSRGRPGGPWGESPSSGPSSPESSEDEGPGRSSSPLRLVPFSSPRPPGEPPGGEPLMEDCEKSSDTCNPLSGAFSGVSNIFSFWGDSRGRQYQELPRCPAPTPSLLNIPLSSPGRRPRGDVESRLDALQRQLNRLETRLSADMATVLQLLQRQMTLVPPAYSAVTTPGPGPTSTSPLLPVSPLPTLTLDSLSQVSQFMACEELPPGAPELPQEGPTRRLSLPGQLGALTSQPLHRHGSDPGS
chimpanzee Androgen Receptor (AR), AR (gene 747460), sequence (O97775 whole entry, looked up): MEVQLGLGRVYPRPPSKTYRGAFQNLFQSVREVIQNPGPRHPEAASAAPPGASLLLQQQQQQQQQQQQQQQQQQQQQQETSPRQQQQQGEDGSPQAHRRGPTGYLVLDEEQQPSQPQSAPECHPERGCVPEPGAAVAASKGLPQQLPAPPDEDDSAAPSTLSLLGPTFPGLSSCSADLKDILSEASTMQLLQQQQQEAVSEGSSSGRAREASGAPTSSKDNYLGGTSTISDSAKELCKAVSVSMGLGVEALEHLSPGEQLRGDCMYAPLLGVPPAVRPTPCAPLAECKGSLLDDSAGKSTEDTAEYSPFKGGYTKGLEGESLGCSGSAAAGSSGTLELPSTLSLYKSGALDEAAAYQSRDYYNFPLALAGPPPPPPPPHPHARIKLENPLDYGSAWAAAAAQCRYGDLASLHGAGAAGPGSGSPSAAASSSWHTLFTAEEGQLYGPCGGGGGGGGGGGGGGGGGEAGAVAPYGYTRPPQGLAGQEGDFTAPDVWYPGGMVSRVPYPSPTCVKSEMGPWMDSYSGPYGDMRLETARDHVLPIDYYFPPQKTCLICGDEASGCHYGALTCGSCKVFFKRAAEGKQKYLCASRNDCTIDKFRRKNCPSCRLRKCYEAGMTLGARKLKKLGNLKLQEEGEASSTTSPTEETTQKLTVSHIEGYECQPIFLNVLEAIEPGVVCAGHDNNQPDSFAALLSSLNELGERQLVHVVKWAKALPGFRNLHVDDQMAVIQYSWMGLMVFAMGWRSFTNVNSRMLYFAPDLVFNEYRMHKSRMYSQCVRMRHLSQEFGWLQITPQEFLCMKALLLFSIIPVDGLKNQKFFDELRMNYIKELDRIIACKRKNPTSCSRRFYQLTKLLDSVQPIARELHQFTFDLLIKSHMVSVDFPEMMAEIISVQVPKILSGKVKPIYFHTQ
rat Thyrotropin Releasing Hormone Receptor (TRH), Trhr (gene 25570), sequence (Q01717 whole entry, looked up): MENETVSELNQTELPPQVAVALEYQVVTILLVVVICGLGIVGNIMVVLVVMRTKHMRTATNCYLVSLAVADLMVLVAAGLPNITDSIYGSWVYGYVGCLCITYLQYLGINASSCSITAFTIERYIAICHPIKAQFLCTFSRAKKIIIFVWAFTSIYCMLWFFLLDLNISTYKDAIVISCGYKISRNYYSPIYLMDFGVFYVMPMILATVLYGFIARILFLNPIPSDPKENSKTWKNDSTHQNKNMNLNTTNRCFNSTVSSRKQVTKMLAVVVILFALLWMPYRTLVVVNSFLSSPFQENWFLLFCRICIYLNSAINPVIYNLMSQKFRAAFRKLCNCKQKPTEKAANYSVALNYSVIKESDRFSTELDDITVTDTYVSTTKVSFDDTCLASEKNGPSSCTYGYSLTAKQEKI
human Constitutive Androstane Receptor (CAR), NR1I3 (gene 9970), sequence (Q14994 whole entry, looked up): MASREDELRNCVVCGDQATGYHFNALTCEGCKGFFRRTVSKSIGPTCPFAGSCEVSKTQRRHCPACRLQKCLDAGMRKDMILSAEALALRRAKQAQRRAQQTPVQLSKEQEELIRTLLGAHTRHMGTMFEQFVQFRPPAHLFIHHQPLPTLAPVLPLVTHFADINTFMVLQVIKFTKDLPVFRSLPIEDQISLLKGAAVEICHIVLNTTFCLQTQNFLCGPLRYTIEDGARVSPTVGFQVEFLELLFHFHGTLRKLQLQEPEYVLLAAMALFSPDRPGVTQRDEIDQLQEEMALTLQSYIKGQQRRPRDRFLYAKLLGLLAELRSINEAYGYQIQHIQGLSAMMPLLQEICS

On to `O=[N+]([O-])c1cc(C(F)(F)F)c(Cl)c([N+](=O)[O-])c1Nc1ncc(C(F)(F)F)cc1Cl`, for which the call in [1], in [2] and in experiment [3] was inactive.
On to `C[Si](Cn1cncn1)(c1ccc(F)cc1)c1ccc(F)cc1`, for which the molecule was classed as inactive in experiment [1] and in experiment [4]. The AC50 in the experiment on NCBI gene 100848466 is 25 µM (active); in experiment [5] it was 9.47 µM (active).
With `COc1ccc(C(=CC(=O)N2CCOCC2)c2ccc(Cl)cc2)cc1OC`, the AC50 in experiment [6] is 1.79 µM (active); in experiment [5] it was 17.3 µM (active). For the same molecule, the molecule was called inactive in experiment [4], in [7], in [8] and in experiment [3].
For the molecule `C=C(C)[C@H]1Cc2c(ccc3c2O[C@@H]2COc4cc(OC)c(OC)cc4[C@@H]2C3=O)O1`, the molecule was called inactive (in experiment [6]; in the experiment on NCBI gene 100848466; in experiment [3]). In experiment [4], the half-maximal activity concentration (AC50) was 4.23 µM (active).
`CNc1cnn(-c2cccc(C(F)(F)F)c2)c(=O)c1Cl`: the call (in experiment [9]; in the experiment on NCBI gene 100848466; in experiment [3]) was inactive. Further, the AC50 in [4] was 4.99 µM (active).
In the case of `CCc1cccc(CC)c1N(COC)C(=O)CCl`, the molecule was classed as inactive in [10]. Further, the figures for the half-maximal activity concentration (AC50) in experiment [4], in experiment [3] and in experiment [5] were 5.18 µM (active), 9.33 µM (active) and 34.6 µM (active), respectively.
On to `Nc1c(Cl)cc([N+](=O)[O-])cc1Cl`, for which the molecule was called inactive in experiment [1] and in experiment [11]. Besides, the concentration at half-maximal activity (AC50) in [5] was 15.4 µM (active).
Regarding `CSc1nc(NC(C)C)nc(NC(C)C)n1`, the half-maximal activity concentration (AC50) in experiment [2] is 6.4 µM (active).
As for `FC(F)C(F)(F)OCC(Cn1cncn1)c1ccc(Cl)cc1Cl` (centres undefined), the molecule was classed as inactive in [1] and in experiment [12]. For the same molecule, the AC50 in experiment [2] is 19.9 µM (active); in experiment [4], 5.37 µM (active); in experiment [7], 7.26 µM (active); in experiment [8] it was 10.1 µM (active); with NCBI gene 100848466 it was 25 µM (active); in [5], 5.47 µM (active).
Turning to `CSc1nnc(C(C)(C)C)c(=O)n1N`, the result in [13], in experiment [9], in experiment [7] and in experiment [3] was inactive.
In the case of `CCCCSP(=O)(SCCCC)SCCCC`, the outcome in experiment [2] and in experiment [3] was inactive. The half-maximal activity concentration (AC50) in experiment [4] is 3.75 µM (active).
